Assay results as given in PubChem BioAssay (EPA / NIEHS).
Where “and” joins values, the source holds several entries; their conditions need not be identical. Equal entries are not always repeated. Results filed as inconclusive are left out. Some structures have more than one record in an assay (separate samples or runs), and their calls can disagree. Calls of active or inactive are those of the source. Rule for the calls, unless noted: active = hit-call score of the fitted dose curve at least 0.9, where 1 is the maximum; inactive = score below 0.9.

Tests used:
[1] = CCTE_Mundy_HCI_hN2_NOG_NeuriteCount: CCTE's Neurite Outgrowth Assay in human hN2 cells for Neurite Count, Mundy Lab (AID 2284219; active = hit-call score of the fitted dose curve at least 0.9, where 1 is the maximum)
Outline: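 In this morphology assay, hNP1-derived neurons received test chemical 2 h post-plating and were fixed two days later in warm paraformaldehyde/sucrose containing Hoechst 33342. Neurites, labelled by rabbit anti-βIII-tubulin (1:800) and Alexa Fluor-488 (1:500), were counted automatically.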

[2] = CCTE_Mundy_HCI_hN2_NOG_NeuriteLength: CCTE's Neurite Outgrowth Assay in human hN2 cells for Neurite Length, Mundy Lab (AID 2284220; active = hit-call score of the fitted dose curve at least 0.9, where 1 is the maximum)
Outline: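 Plate hNP1-derived neurons, then add chemical 2 h later as a 1/10 dilution. Stain with anti-βIII-tubulin then Alexa Fluor-488 secondary, and image automatically to measure neurite length.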

[3] = CCTE_Mundy_HCI_Cortical_Synap_Neur_Matur_NeuriteCount: CCTE's Synaptogenesis and Neurite Maturation Assay in rat cortical cells for Neurite Count, Mundy Lab (AID 2284222);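 for outcome: exposure from day 7 to day 12 in vitro with readout at day 12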
Outline: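 Primary rat cortical cells were plated, treated with AraC at DIV 5, then exposed to chemicals from DIV 7 through DIV 12. After fixation and immunostaining for MAP2 and synaptophysin, imaging quantified neurites, with DMSO as the negative control.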

[4] = CCTE_Mundy_HCI_Cortical_Synap_Neur_Matur_CellBodySpotCount: CCTE's Synaptogenesis and Neurite Maturation Assay in rat cortical cells for Cell Body Spot Count, Mundy Lab (AID 2284223)
Outline: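 Rat cortical neurons; AraC @ DIV 5; dose + media change DIV 7; fix DIV 12; anti-MAP2/anti-synaptophysin IF, Hoechst; HCI count of soma synaptophysin puncta/neuron; DMSO = negative control.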

[5] = CCTE_Mundy_HCI_Cortical_NOG_BPCount: CCTE's Neurite Outgrowth Assay in rat cortical cells for Branch Point Count, Mundy Lab (AID 2284237);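 for AC50: branch points counted about two days after chemical exposure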
Outline: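 Measured 50.33 h after dosing, this morphology endpoint uses rat primary cortical cultures labelled for betaIII-tubulin. Branch points are quantified by high-content imaging, with DMSO as negative control and baseline.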

[6] = CCTE_Mundy_HCI_hNP1_Pro_ResponderAvgInten: CCTE's Proliferation Assay in human neuroprogenitor cells, Mundy Lab (AID 2284224; active = hit-call score of the fitted dose curve at least 0.9, where 1 is the maximum;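 note: human neural progenitor cells hNP1 derived from WA09 embryonic stem cells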)
Outline: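 Proliferation was scored as BrdU labelling intensity in human neural progenitors derived from WA09 embryonic cells, measured 26.25 hours after chemical dosing. Activity was fitted relative to DMSO.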

[7] = UKN4_HCS_LUHMES_cell_viability: Viability Assessment in the University of Konstanz (UKN) Leist Lab Neurite Outgrowth Assay in human LUHMES cells (UKN4) (AID 2284232)
Outline: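 Viability was read by high-content imaging of calcein-AM/H-33342-stained cells after 24 h toxicant exposure, staining included. Cells: human LUHMES on day 2 of dopaminergic differentiation, dosed shortly after attachment; DMSO baseline, bidirectional curve fitting.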

[8] = UKN2_HCS_IMR90_cell_viability: Viability Assessment in the University of Konstanz (UKN) Leist Lab Neural Crest Cell Migration Assay in human induced IMR90 Pluripotent Stem Cells (UKN2) (AID 2284233);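 note: cells exposed to compound for 24 h after a 24 h migration phase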
Outline: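 After calcein-AM/Hoechst staining, viability is quantified by high-content fluorescence imaging, relative to DMSO, in iPSC (IMR90)-derived neural crest cells. Exposure lasts 24 h, starting after a 24 h migration period on PLO/laminin/fibronectin coating.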

[9] = CCTE_Mundy_HCI_Cortical_NOG_NeuronCount: CCTE's Neurite Outgrowth Assay in rat cortical cells for Neuron Count, Mundy Lab (AID 2284236; active = hit-call score of the fitted dose curve at least 0.9, where 1 is the maximum;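 note: neurons counted by imaging betaIII-tubulin and Hoechst stained cortical cells; cells exposed to compound for about 48 hours before fixation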)
Outline: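 Read-out: neuron number by high-content imaging of betaIII-tubulin (Alexa Fluor-488) and Hoechst-labelled rat primary cortical cells.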

[10] = CCTE_Mundy_HCI_hN2_NOG_NeuronCount: CCTE's Neurite Outgrowth Assay in human hN2 cells for Neuron Count, Mundy Lab (AID 2284221; active = hit-call score of the fitted dose curve at least 0.9, where 1 is the maximum)
Outline: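 Read-out is the number of betaIII-tubulin-positive neurons imaged by automated high-content analysis, with DMSO as negative control.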

[11] = TAMU_HCS_1.5hr_SingleDonor1434_Cytotoxicity: Cytotoxicity Assessment using High-content Screening (HCS) Fluorescent Imaging for the Texas A&M University (TAMU) 1.5-hr Human Induced Pluripotent Stem Cell (iPSC)-derived Cardiotoxicity Assay (AID 2284234; active = hit-call score of the fitted dose curve at least 0.9, where 1 is the maximum)
Outline: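 Nuclear counts from Hoechst 33342 imaging define cytotoxicity here, with EC10 (10% cell-count loss relative to DMSO) as point of departure. iPSC cardiomyocytes received 0.2-100 uM test chemical in 0.5% DMSO for 1.5 h at 37 C.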

[12] = TAMU_PeakParms_SingleDonor1434_QT: Texas A&M University (TAMU) 1.5-hr Human Induced Pluripotent Stem Cell (iPSC)-derived Cardiomyocytes Calcium (Ca+2) Flux Assay for Cardiotoxicity: QT (decay-rise ratio) (AID 2284235; active = hit-call score of the fitted dose curve at least 0.9, where 1 is the maximum)
Outline: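 Decay/rise ratio of calcium-flux fluorescence scored after 90 min exposure (37C) of donor 1434 iPSC cardiomyocytes to 0.2–100 uM (0.5% DMSO). Beat-cessation and severe-notch points removed; POD is EC05, a 5% rise over DMSO.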

[13] = BSK_BT_PBMCCytotoxicity: PBMC Cytotoxicity Assessment in the BioMAP Diversity Plus: BT Assay (AID 2284225); details: primary human B cells with PBMC;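 note: PBMC viability measured by Alamar Blue dye reduction fluorescence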
Outline: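 Viability by Alamar Blue reduction (6 h, ex/em 546/580 nm) after 90 h culture of SEB/TSST-1-activated PBMC (20 ng/mL each) given compound 1 h before activation. DMSO served as baseline for curve fitting.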

[14] = read-out: Secreted IgG (sIgG), gene 3500; assay: BSK_BT_sIgG: BioMAP Diversity Plus: BT Assay for Secreted IgG (sIgG) Biomarker Activity (AID 2284226); details: primary human B cells with PBMC
Outline: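 ELISA quantitation of secreted IgG from human B cells co-cultured with PBMC, sampled 24 h post-dosing. Values fitted relative to DMSO vehicle as baseline, positive fitting direction.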

[15] = BSK_BT_Bcell_Proliferation: Viability Assessment in the BioMAP Diversity Plus: BT Assay for B cell Proliferation (AID 2284227); details: primary human B cells with PBMC
Outline: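 Read-out is absorbance at 560 nm from sulforhodamine B staining of total protein, reflecting relative cell numbers in a human B cell and PBMC co-culture after 72 h of chemical exposure. Values were referenced to DMSO.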

[16] = read-out: Interleukin 6 (IL6), IL6 (gene 3569); assay: BSK_BT_xIL6: BioMAP Diversity Plus: BT Assay for Interleukin 6 (IL6) Biomarker Activity (AID 2284228); details: primary human B cells with PBMC
Outline: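 B cells and peripheral blood mononuclear cells (human primary co-culture) were dosed with chemical, and after 24 h IL-6 released into the medium was measured by Luminex xMAP. Responses were analysed as gain of signal over DMSO control.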

[17] = read-out: Interleukin 17A (IL17A), IL17A (gene 3605); assay: BSK_BT_xIL17A: BioMAP Diversity Plus: BT Assay for Interleukin 17A (IL17A) Biomarker Activity (AID 2284229); details: primary human B cells with PBMC
Outline: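 Secreted IL-17A was the measured endpoint, read by Luminex xMAP multiplex in supernatants of a human B cell/PBMC co-culture harvested 24 h after chemical dosing. Signal increase relative to DMSO defined activity.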

[18] = read-out: Tumor necrosis factor (Homo sapiens) (UniProt P01375); assay: BSK_BT_xTNFa: BioMAP Diversity Plus: BT Assay for Tumor necrosis factor alpha (TNF-alpha) Biomarker Activity (AID 2284230); details: primary human B cells with PBMC
Outline: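 Human primary co-culture of B cells and peripheral blood mononuclear cells; TNF-alpha in supernatant, 24 h post-dose, Luminex multiplex; DMSO = baseline.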

[19] = read-out: Vascular cell adhesion molecule 1 (VCAM1), VCAM1 (gene 7412); assay: BSK_MyoF_VCAM1: BioMAP Diversity Plus: MyoF Assay for Vascular cell adhesion molecule 1 (VCAM1) Biomarker Activity (AID 2284231); details: primary human lung fibroblasts
Outline: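 ELISA read-out of VCAM-1 on human lung fibroblasts 24 h after chemical treatment, with positive-direction curve fitting relative to DMSO controls. Parallel cultures were stained with sulforhodamine B for total protein to flag overt cytotoxicity.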

[20] = read-out: Collagen I, COL1A1 (gene 1277); assay: BSK_MyoF_CollagenI: BioMAP Diversity Plus: MyoF Assay for Collagen I Biomarker Activity (AID 2284238); details: primary human lung fibroblasts
Outline: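 Lung fibroblasts (human primary) dosed, 24 h; Collagen I by ELISA; positive-direction fit vs DMSO control. Parallel SRB total-protein staining (0.1% SRB, 10% TCA fixation, 560 nm) flags overt cytotoxicity.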

Chain of Tumor necrosis factor (Homo sapiens) (P01375 whole entry, looked up): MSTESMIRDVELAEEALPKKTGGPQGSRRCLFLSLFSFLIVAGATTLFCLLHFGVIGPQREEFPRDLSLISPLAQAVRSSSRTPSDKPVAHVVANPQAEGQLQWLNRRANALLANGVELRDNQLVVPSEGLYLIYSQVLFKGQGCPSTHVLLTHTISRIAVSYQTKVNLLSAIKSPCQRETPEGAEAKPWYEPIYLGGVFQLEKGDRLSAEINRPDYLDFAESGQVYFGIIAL

SMILES: COP(=O)(NC(C)=O)SC (stereo not given)
- outcome [1]: inactive
- outcome [2]: inactive
- outcome [3]: inactive
- outcome [4]: inactive
- outcome [5]: inactive

SMILES: CC(=NC#N)N(C)Cc1ccc(Cl)nc1
- outcome [3]: inactive
- outcome [4]: inactive
- outcome [6]: inactive
- outcome [7]: inactive
- outcome [8]: inactive
- outcome [9]: inactive
- outcome [5]: inactive

SMILES: CCCSP(=O)(OCC)SCCC
- outcome [1]: inactive
- outcome [2]: inactive
- outcome [10]: inactive
- outcome [3]: inactive
- outcome [4]: inactive
- outcome [6]: inactive
- outcome [8]: inactive
- outcome [9]: inactive
- outcome [5]: inactive

SMILES: CCOP(=O)(NC(C)C)Oc1ccc(SC)c(C)c1 (stereo not given)
- outcome [3]: inactive
- outcome [4]: inactive
- outcome [6]: inactive
- outcome [8]: inactive
- outcome [9]: inactive
- outcome [5]: inactive

SMILES: CCOP(=S)(OCC)Oc1ccc([N+](=O)[O-])cc1
- outcome [3]: inactive
- outcome [4]: inactive
- outcome [11]: inactive
- outcome [12]: inactive
- AC50 [5]: 24.7 µM (active)

SMILES: CON=C(C(=O)OC)c1ccccc1CON=C(C)c1cccc(C(F)(F)F)c1
- AC50 [3]: 1.24 µM (active)
- AC50 [4]: 3.43 µM (active)
- AC50 [6]: 79.9 µM (active)
- AC50 [8]: 50 µM (active)
- AC50 [9]: 1.78 µM (active)
- AC50 [5]: 0.929 µM (active)

SMILES: CC1=NNC(=O)N(/N=C/c2cccnc2)C1
- outcome [3]: inactive
- outcome [4]: inactive
- outcome [9]: inactive
- outcome [5]: inactive

SMILES: CCCCSP(=O)(SCCCC)SCCCC
- AC50 [3]: 16.1 µM (active)
- outcome [3]: inactive
- AC50 [4]: 22.9 µM (active)
- outcome [4]: inactive
- AC50 [6]: 50 µM (active) and 74.1 µM (active)
- outcome [8]: inactive
- AC50 [9]: 86.4 µM (active) and 68.4 µM (active)
- AC50 [5]: 84.4 µM (active) and 76 µM (active)

SMILES: CN1COCN(Cc2cnc(Cl)s2)C1=N[N+](=O)[O-]
- outcome [3]: inactive
- outcome [4]: inactive
- outcome [6]: inactive
- outcome [5]: inactive

SMILES: CN(C)[C@@H]1C(=O)C(C(N)=O)=C(O)[C@@]2(O)C(=O)C3=C(O)c4c(O)cccc4[C@@](C)(O)[C@H]3[C@H](O)[C@@H]12
- AC50 [3]: 72.5 µM (active)
- AC50 [4]: 50 µM (active)
- AC50 [6]: 90.6 µM (active)
- outcome [13]: inactive
- outcome [14]: inactive
- outcome [15]: inactive
- outcome [16]: inactive
- outcome [17]: inactive
- outcome [18]: inactive
- outcome [19]: inactive
- AC50 [8]: 90 µM (active)
- AC50 [9]: 76.9 µM (active)
- outcome [5]: inactive
- outcome [20]: inactive

SMILES: CCOP(=S)(OCC)Oc1ccc2c(C)c(Cl)c(=O)oc2c1
- AC50 [1]: 22.1 µM (active)
- AC50 [2]: 18.6 µM (active)
- AC50 [10]: 18.9 µM (active)
- outcome [3]: inactive
- outcome [4]: inactive
- outcome [6]: inactive
- outcome [9]: inactive
- AC50 [5]: 86.4 µM (active)

SMILES: CCOP(=O)(OCC)Oc1cc(C)nc(C(C)C)n1
- outcome [3]: inactive
- outcome [4]: inactive
- outcome [6]: inactive
- outcome [8]: inactive
- outcome [9]: inactive
- outcome [5]: inactive

SMILES: COP(=O)(OC)C(O)C(Cl)(Cl)Cl (stereo not given)
- outcome [3]: inactive
- AC50 [6]: 50 µM (active)
- outcome [5]: inactive
